High-throughput results (PubChem BioAssay)
A selection: hits, their analogues and other compounds. The true share with any hit is near 2%.
GRP78 ERSR act: inducers of ER stress response in human glioma cells. U87-MG GRP78 promoter luciferase reporter, 16 h. Potency, µM, inactives show at the top dose activation, actives largely listed as activators. 420,000 compounds, 0.02% hits; note: series mostly up to about 76 µM; % of control where 0% means no effect; nearly all actives have a fitted effect of over 35% in size
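ERSR induction read as luciferase luminescence (Bright-Glo, 10 min at room temperature) in stably transfected human U87-MG glioma cells exposed to compounds for 16 h, using GRP78 as sensor.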
TDP43 rescue: inhibitors of TDP-43 toxicity in yeast; TDP-43 expressing yeast growth rescue, BacTiter-Glo, 24 h; Potency, µM (titrated, usually from 46.1 µM), for the others: at the highest dose growth rescue (activation), usual class: activators; 410,000 compounds, 1.8% hits; note: % of control where 0% means no effect; nearly all actives have a fitted effect of over 50% in size
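Cell-based yeast growth screen: TDP-43 expression induced in galactose, inoculum OD600=0.02 after raffinose pregrowth to mid-log. Read-out BacTiter-Glo luminescence at 24 hr, 30 deg C; inhibition of toxicity seen as signal increase.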
FUS suppressor: suppressors of FUS proteinopathy in yeast; Potency, µM (top dose mostly 76.6 µM), hits mostly activators; AID 1347120; S. cerevisiae FUS-expressing, growth rescue, OD600, 24 h; 390,000 compounds, 0.24% hits;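 note: plate controls were DMSO vehicle for no effect and reference control for full effect; nearly all actives have a fitted effect of over 55% in size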
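Cultures pregrown in 2.5% raffinose medium are shifted to minimal medium containing 2% galactose to express toxic FUS. Compounds are tested at several concentrations. After 24hr at 30C, growth is quantified at 600 nm absorbance.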
Abeta rescue: compounds reversing amyloid beta toxicity in yeast. yeast expressing A-beta42, growth rescue, OD600, 48 h; response scale: 0% DMSO, 100% iron-clioquinol control. Potency, µM (highest dose often 46.1 µM), most hits filed as activators. 410,000 compounds, 0.063% hits; note: nearly all actives have a fitted effect of over 55% in size
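Yeast A-beta toxicity model in growth medium with pinned compounds, 48 h at 30 C; growth read as absorbance at 600 nm. Normalized to FeCl3/clioquinol equimolar mix (positive) and DMSO (negative).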
aSyn rescue: inhibitors of alpha-synuclein toxicity in yeast. Yeast expressing alpha-synuclein, growth rescue, BacTiter-Glo, 24 h. Potency, µM (series often up to 46.1 µM), inactives show at the top dose growth rescue (activation), actives largely listed as activators. 370,000 compounds, 0.14% hits; note: % of control where 0% means no effect; nearly all actives have a fitted effect of over 65% in size
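Readout is rescue of growth in alpha-synuclein-expressing yeast, so inhibitors of toxicity appear as activators. Growth after 24 hr at 30 deg C in galactose medium is quantified by luminescence.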
MBNL1 CUG block: inhibitors of human MBNL1 binding to CUG repeat RNA; Q9NR56; TR-FRET MBNL1-His/biotin-(CUG)12 binding, 665/545 ratio; 280,000 compounds, 0.036% hits; Potency, µM (titrated, usually from 57.5 µM), without a hit: at the top dose activity change, negative = inhibition, most hits filed as inhibitors; active = well fitted inhibition curve with a large enough effect in the signal ratio, with a control signal flat, not every such curve was filed as active; inconclusive = small, poorly fitted or top-dose-only effect, or effect the other way, or a change in a side signal; inactive = no such curve, though single readings can be large or run the other way; the % refers to the signal ratio; note: % is set by controls: 0 for no effect and ±100 for the full control effect
Target sequence (Q9NR56 whole entry, looked up): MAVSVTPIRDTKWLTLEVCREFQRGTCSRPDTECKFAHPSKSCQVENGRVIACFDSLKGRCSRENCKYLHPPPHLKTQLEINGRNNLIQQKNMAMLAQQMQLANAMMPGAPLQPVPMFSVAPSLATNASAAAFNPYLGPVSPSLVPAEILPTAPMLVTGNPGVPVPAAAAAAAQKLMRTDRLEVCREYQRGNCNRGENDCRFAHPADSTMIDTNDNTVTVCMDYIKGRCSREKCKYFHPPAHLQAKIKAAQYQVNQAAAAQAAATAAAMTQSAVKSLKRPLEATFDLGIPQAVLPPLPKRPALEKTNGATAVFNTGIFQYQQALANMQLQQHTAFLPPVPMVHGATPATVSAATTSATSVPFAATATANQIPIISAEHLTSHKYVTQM
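TR-FRET readout: Ex 340 nm, 665/545 nm emission ratio, normalized to buffer-only (basal) and MBNL1-(CUG)12 controls. Complex of MBNL1-His with Biotin-(CUG)12, compounds 92 nM–58 uM, incubated 60 min at room temperature.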
* hit, by the source's call; i = inactive; ? = inconclusive; nt = no result given; [ ] = dose if it differs, or a comment. Unless noted, calls come from the whole dose curve; as a rule, active = well fitted curve in the direction sought with a large enough effect; inconclusive = small, poorly fitted or top-dose-only effect, or another doubt; inactive = no such curve, though single readings can be large; an effect the other way counts as inactive or inconclusive. Potency is the fitted concentration of half-maximal effect.

SMILES | GRP78 ERSR act | TDP43 rescue | FUS suppressor | Abeta rescue | aSyn rescue | MBNL1 CUG block
O=C(O)c1ccc(NCc2cccc(Br)c2)cc1 | 1% | 11µM* | i | i | ? | -18%[11.5 µM]
COc1cccc(NC(=O)CN(C)C(=O)/C=C/c2cn(-c3ccccc3)nc2-c2ccc(OC)c(OC)c2)c1 | -7% | 11% | 40µM* | i | 1% | nt
Cc1cc(Cl)ccc1OCC(=O)Nc1ccccc1N1CCOCC1 | -5% | 13µM* | i | i | 2% | 10%
O=S(=O)(c1c(Cl)sc(Cl)c1Br)N1CCCC1 | -3% | 11µM* | i | i | 10% | 9%
COC(=O)[C@]12C[C@H](CC(=O)N3CCC(c4ccccc4)CC3)C(=O)N(Cc3cccc4ccccc34)C1=C[C@H](COCc1ccccc1)O[C@@H]2C | nt | nt | i | nt | nt | nt
CC(C)Oc1cc(F)ccc1-c1cc(C(=O)NCC2CCCCC2)[nH]n1 | -4% | 18µM* | ? | i | -22% | nt
Cc1cc(C(=O)OCCN2C(=O)c3ccccc3C2=O)c2ccccc2n1 | -2% | ? | 16µM* | i | ? | ?
Cc1nn(-c2cccc(C(F)(F)F)c2)c(Cl)c1/C=N/Nc1cccc(C(=O)O)c1 | -10% | ? | i | i | -14% | nt
O=C(Cn1c(=O)c(CNc2ccccc2)cc2cc3c(cc21)OCCO3)Nc1ccccc1Cl | -3% | 1% | i | i | -2% | nt
CCC[C@H]1[C@@H](NCc2cccs2)CC[C@@]23CCCN2C(=O)CCC[C@@H]13 | nt | nt | i | nt | nt | nt
COc1ccc(-c2noc(C3CCCN(C(=O)NC4CCC(C)CC4)C3)n2)cc1 (configuration not stated) | nt | nt | i | nt | nt | nt
CCc1cccc(C)c1NC(=O)CN1CCN(S(=O)(=O)c2ccc(C(C)(C)C)cc2)CC1 | 0% | -9% | 35µM* | i | 17% | nt
O=C(CCl)N1c2ccccc2SCC1c1ccccc1 (configuration not stated) | -19% | 7.9µM* | i | i | -2% | 2%
CCOC(=O)C1=C(c2ccccc2)NC(N)=NC1c1ccc(OCc2ccc(C(=O)OC)cc2)cc1 (configuration not stated) | -18% | -15% | 25µM* | i | -8% | nt
COc1ccc([C@H]2CC(=O)C=C(c3cccc(C(F)(F)F)c3)C2)cc1 | 0% | ? | i | i | -5% | nt
CCCCn1c(SCc2nc3ccccc3s2)nc2ccccc2c1=O | -1% | ? | nt | i | 6% | -10%
CCN(CC)c1ccc(C2Nc3ccccc3-c3cc(C)nn32)cc1 (configuration not stated) | 1% | ? | i | i | nt | nt
COc1ccc(-c2nc(C)c(CCNC(=O)c3ccco3)s2)cc1 | 1% | 16µM* | i | i | -10% | nt
COc1ccc2c(c1)OC(C)CN(CCNC(=O)c1cc3cc(F)ccc3[nH]1)C2 (configuration not stated) | -1% | nt | nt | nt | nt | nt
Cc1c(C(C)(C)O)[nH]c2cc(C(F)(F)F)ccc12 | 1% | ? | i | ? | 7% | -1%
CC(C)n1ncc2c(C(=O)Nc3cccc(C#N)c3)cc(C3CC3)nc21 | -8% | 22µM* | i | i | 2%[1.84 µM] | nt
Cc1ccc(NC(=O)C(C)OC(=O)c2ccc(NC(=O)CC#N)cc2)cc1S(=O)(=O)N1CCOCC1 (configuration not stated) | -4% | -3% | 14µM* | i | -3% | nt
COC(=O)CSc1nnc(-c2ccc(NS(=O)(=O)c3ccc(Cl)s3)cc2)o1 | nt | nt | i | nt | nt | nt
O=C(c1ccc(Cl)c([N+](=O)[O-])c1)N1CCN(c2ccccn2)CC1 | -3% | 5% | nt | i | 7% | 34%
CC(C)(C)n1ncc2c(=O)n(Cc3ccc(C#N)cc3)cnc21 | -2% | nt | nt | nt | nt | nt
SMILES | GRP78 ERSR act | TDP43 rescue | FUS suppressor | Abeta rescue | aSyn rescue | MBNL1 CUG block
Cc1ccc2ccc3ccc(C)nc3c2n1 | 3% | 4.5µM* | i | i | -20% | 0%
Cc1ccc2[nH]cc(C(O)c3c[nH]c4ccc(C)cc34)c2c1 | -6% | nt | nt | nt | nt | nt
Cc1cccn2c(=O)c3cc(C(=O)N4CCCCC4)sc3nc12 | 6% | 11µM* | i | i | -1% | ?
Cc1ccc(CNC(=O)CSCc2nc(-c3cccc(C)c3)oc2C)cc1 | -2% | 23% | i | i | nt | nt
CCOc1ccc(CNC(=O)Cn2ccc3cc(S(=O)(=O)N4CCCCC4)ccc32)cc1 | 0% | 19% | 16µM* | i | nt | nt
COC(=O)C[C@H]1CC[C@@H]2[C@@H](COc3ccc(NC(=O)Nc4ccccc4OC)cc3C(=O)N2C)O1 | nt | nt | i | nt | nt | nt
CC1(C(=O)Nc2cnc3ccccc3c2)CCN1C(=O)CC(c1ccccc1)c1ccccc1 (configuration not stated) | 0% | 18µM* | ? | i | 1% | nt
CCCCn1c(SCC(=O)Nc2cc(NC(=O)c3ccco3)ccc2C)nc2ccccc2c1=O | -8% | -10% | 32µM* | i | -2% | 2%
O=S(=O)(Nc1ncccn1)c1ccc(NS(=O)(=O)c2cc(Cl)ccc2Cl)cc1 | -5% | -1% | i | i | 0% | -12%
C=CCNc1nc(Cl)nc(NC2CCCCC2)n1 | -1% | 16µM* | i | i | -17% | -4%
NC(=S)NN=C1c2ccccc2-c2ccccc21 | -5% | 18µM* | i | i | 10% | 25%
COc1ccc(NC(=O)CN(C)C(=O)c2cccc(S(=O)(=O)N3CCN(c4ccc(F)cc4)CC3)c2)cc1 | -4% | 1% | 22µM* | i | -2% | nt
Cc1ccc(Cn2c(C(=O)O)c(CNCc3ccccc3Cl)c3ccc(C)cc32)cc1 | -4% | 11% | i | i | nt | nt
CCOc1ccc(NS(=O)(=O)c2ccc3[nH]c4c(c3c2)CCCC4)cc1 | 18% | 0% | i | i | nt | nt
COc1ccc(-n2nnnc2-c2cccc(OC)c2)cc1 | -2% | 13µM* | i | i | 2% | -2%
COc1ccccc1NC(=O)CSc1nnc(COc2ccc(Cl)cc2)o1 | -5% | 20% | i | i | 26% | -4%
Cc1ccc(S(=O)(=O)NCCc2ccccc2)cc1 | -4% | ? | i | i | 13% | -2%
CCOc1ccc(CC(=O)Nc2sc(Cc3ccccc3)c(C)c2C(N)=O)cc1OCC | -2% | 9% | 14µM* | i | -15% | 106%
OCCCNCc1cc2ccc(F)cc2nc1N1CCN(c2cccc(Cl)c2)CC1 | -3% | nt | nt | nt | nt | nt
Cc1ccc2nc(N3CCN(c4ccccc4F)CC3)c(C=O)c(=O)n2c1 | -3% | 16µM* | i | i | 1% | -7%
COc1cccc(-c2cc(NC=O)c3ncc(-c4ccc(OC)c(OC)c4)n3c2)c1 | -8% | ? | ? | i | -8% | nt
COc1ccc(OC)c(C(=O)N2CCc3c(cnc(C)c3CNS(=O)(=O)N(C)C)C2)c1 | -4% | nt | nt | nt | nt | nt
